Sampled rows, rich in hits. Any-hit rate of the full collection: about 2.2%.
GC-A act: GC-A (human) enzyme activation; activation, % at 10 µM; P16066; AID 1671463; HEK293 GC-A cells, cGMP TR-FRET, EC30 ANP; 0% at EC30 ANP, 100% saturating ANP; 370,000 tested, 0.14% active; in the data active = activation above about 40%
GC-B act: GC-B (human) receptor activation; activation, % at 10 µM; 370,000 tested, 0.11% active; HEK293-GC-B cells, CNP EC30, cGMP TR-FRET; 0% at EC30 CNP, 100% saturating CNP; P20594;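 active = activation at 10 µM reaching about 35% in either raw or pattern-adjusted values, limit read from the data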
ADAM17 inh: inhibits human ADAM17 | recombinant ADAM17, EDANS/DABCYL FRET peptide cleavage | inhibition, % at 6.95 µM | 370,000 tested, 0.83% active | AID 720648;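 active = inhibition above the mean of compounds lying between control limits plus 3 SD, set per campaign, cut at about 8.5% in these data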;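 note: 0% = DMSO-only wells as the low control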
ADAM10 inh: inhibits human ADAM10; inhibition, % at 7 µM; recombinant ADAM10, EDANS/DABCYL FRET peptide cleavage, 3 h; O14672; 370,000 tested, 0.62% active;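 active = inhibition above a per-campaign cutoff equal to the mean of compounds falling between control-based bounds plus 3 SD, cut at about 20% in these data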;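 note: 0% = DMSO wells while the 100% control is not disclosed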
KLK7 zymogen act: activators of human kallikrein-7 zymogen; purified proKLK7, EDANS-DABCYL substrate fluorescence; 100% is mature enzyme control, 0% vehicle; activation, % at 7 µM; 370,000 tested, 0.9% active;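 active = activation above the mean of all tested compounds plus 3 SD, computed per campaign excluding outliers beyond control limits, cut at about 13% in these data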
ADAM10 confirm: confirmation of inhibitors of human ADAM10; shares compounds with ADAM10 inh; ADAM10 QFRET peptide cleavage, EDANS fluorescence; inhibition, % at 6.95 µM; 2,100 tested, 1% active; AID 743208;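 active = inhibition above about 20% chosen separately for each screening run, limit read from the data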;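 note: 0% = DMSO wells and 100% = marimastat wells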
ADAM17 ctr: inhibits human ADAM17 in ADAM10 exosite counter-screen | shares compounds with ADAM10 inh | ADAM17 QFRET peptide cleavage, EDANS fluorescence | inhibition, % at 6.95 µM | 2,100 tested, 0.5% active;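 active = mean triplicate inhibition above the solvent-only control wells' mean plus 3 SD, cut at about 12% in these data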;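 note: 0% = DMSO wells and 100% = marimastat wells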
ADAM10 counter: counter-screen for ADAM17 exosite inhibitors: inhibitors of human ADAM10 | recombinant ADAM10, EDANS/DABCYL FRET peptide cleavage, 3 h | AID 743256 | shares compounds with ADAM17 inh | 2,900 tested, 47% active | inhibition, % at 6.95 µM;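 active = mean inhibition over the triplicate runs exceeds the activity threshold set in the earlier primary screen, cut at about 20% in these data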;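 note: 0% = DMSO wells and 100% = marimastat wells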
ADAM17 confirm: confirmation of inhibitors of human ADAM17. AID 743257. 2,900 tested, 65% active. inhibition, % at 6.95 µM. recombinant ADAM17, EDANS/DABCYL QFRET peptide cleavage. shares compounds with ADAM17 inh;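 active = mean inhibition across replicates above the hit cutoff set in the primary screen, cut at about 8.5% in these data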;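 note: 0% = DMSO wells and 100% = marimastat wells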
Numbers without * were called inactive; x = no result shown.

SMILES	GC-A act	GC-B act	ADAM17 inh	ADAM10 inh	KLK7 zymogen act	ADAM10 confirm	ADAM17 ctr	ADAM10 counter	ADAM17 confirm
COC[C@H]1CCCN1c1ccc2c(c1)O[C@H]1CCN(C1)S2(=O)=O	3	5	-2	-2	0	x	x	x	x
O=C(OC(c1ccc(NS(=O)(=O)c2ccccc2)cc1)(C(F)(F)F)C(F)(F)F)c1ccccc1	-1	-1	13*	32*	1	4	2	36*	18*
O=C(C(=O)N1CCN(c2ccccc2Cl)CC1)c1c[nH]c2ccccc12	-4	6	14*	26*	1	6	1	21*	12*
NNC(=O)/C(=N/Nc1ccccc1)S(=O)(=O)c1ccc(Cl)cc1	2	3	11*	21*	-1	4	3	15	9.9*
COCOCCn1cc(CN2CCS(=O)(=O)N(Cc3ccc(-c4ccc(Cl)c(Cl)c4)cc3)C(C)C2=O)nn1 (stereo not given)	20	-8	11*	23*	0	7	2	35*	19*
O=C(CNc1ccc(C(F)(F)F)cc1)Nc1cccc(S(=O)(=O)N2CCCC2)c1	-1	-3	3	10	0	x	x	x	x
Cc1ccc(C2c3[nH]c4ccccc4c3C[C@H]3C(=O)N(c4ccccc4C(=O)N4CCC(C(=O)O)CC4)C(=O)N23)cc1 (stereo not given in full)	12	23	-3	-21	2	x	x	x	x
COCCCNC(=O)CC1C[C@H](C(=O)N(C(C)C)C(C)C)[C@@]2(C)c3[nH]c4ccccc4c3CCN2C1=O (stereo not given in full)	0	-3	5	4	1	x	x	x	x
O=C(c1ccncc1)N1CCC(Oc2cccnc2)CC1	1	1	-1	5	1	x	x	x	x
Cc1ccc(CC(=O)Nc2ccc(F)c([N+](=O)[O-])c2)cc1C	-3	3	4	2	0	x	x	x	x
CCOC(=O)c1sc(NC(=O)CSc2n[nH]c(CC(C)C)n2)nc1C	-1	-9	8.8*	27*	-1	0	0	5	-2
COc1ccc(/C=C/S(=O)(=O)NCC(C)C)c(CNC(=O)OC(C)(C)C)c1	-4	2	-3	-13	0	x	x	x	x
CCCCOCCCNC(=O)C[C@@H]1C[C@@]2(C(=O)OC)CC(C)(C)CC=C2N(Cc2cccc3ccccc23)C1=O	-3	4	13*	22*	0	8	2	27*	16*
CCc1cc2c(nc1CC)CCCN2S(=O)(=O)c1ccccc1	-4	-6	-2	-6	-1	x	x	x	x
CCOC(=O)c1c(N)sc(C(O)(C(F)(F)F)C(F)(F)F)c1-c1ccc(Cl)cc1	5	-3	11*	37*	0	8	2	47*	24*
CN(C)CC1CCC/C(=C\c2ccc(OC(=O)/C=C/c3ccccc3)cc2)C1=O (stereo not given)	5	-1	-2	-7	1	x	x	x	x
COc1ccc([C@@H]2[C@@H]3C(=O)N(C(C)(C)C)C(=O)[C@@H]3[C@]3(Cc4ccccc4)C(=O)N(c4cccc(Cl)c4)C(=O)N23)cc1	-4	-7	9.8*	37*	0	4	2	26*	15*
COc1ccc(C(C(=O)NC2CCCCC2)N(C(=O)Cc2c[nH]c3ccccc23)c2ccc(NC(C)=O)cc2)cc1OC (stereo not given)	6	2	1	-1	0	x	x	x	x
O=C(NC1CCCCN(Cc2ccc(Cl)cc2)C1=O)c1ccccc1-c1ccc(Cl)c(Cl)c1 (stereo not given)	-10	-5	2	4	0	x	x	x	x
CNC(C#Cc1ccccc1)c1ccccc1C(F)(F)F (stereo not given)	-1	-8	-1	5	x	x	x	x	x
